Among all 310,000 compounds or so, about 18,000 (5.8%) were called active. Not shown: some 22% with an inconclusive outcome. The sample holds actives, similar compounds and a random draw of the others, so the mix is not that of the screen. Unmarked numbers belong to inactive results. Calls follow the shape of the dose curve; as a rule, active = well fitted inhibition curve with a large enough effect; inconclusive = small, poorly fitted or top-dose-only effect, or another doubt; inactive = no such curve, though single readings can be large or run the other way.

We go through 52 compounds from PubChem BioAssay AID504832 (National Center for Advancing Translational Sciences (NCATS), 2011).
% is scaled to controls: 0 for no effect and ±100 for the full control effect; potency is read from the fitted curve at half-maximal effect.

The assay in a line: Primary qHTS for delayed death inhibitors of the malarial parasite plastid, 48 hour incubation. As to conditions: P. falciparum luciferase growth in erythrocytes; series mostly up to 28.7 µM; activity change, negative = inhibition: at the top concentration. Put shortly:
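In quantitative HTS format, infected erythrocytes bearing luciferase-reporter parasites were treated for a single generation at 37 C. Luminescence after adding detection reagent served as the growth measure.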
In the case of `Cc1ccc(-c2cn(S(=O)(=O)c3cccc([N+](=O)[O-])c3)nc2N)cc1`, the Potency was 3.29 µM (active).

As for `CN(C)/N=C/c1cn(-c2ccccc2)nc1-c1cccnc1`, the “activity change, negative = inhibition” value was 6.39%.

Take `Cc1ccc(S(=O)(=O)N(Cc2ccc(Cl)cc2)c2ccccc2C(=O)NCc2cccnc2)cc1`: the Potency was 13.1 µM (active).

For `Cn1cccc1/C=N/NC(=O)CNc1cccc2ccccc12`, the “activity change, negative = inhibition” value was -2.89%.

`Cc1c(Cl)c([N+](=O)[O-])nn1CC(=O)NCCCN1CCOCC1`: the “activity change, negative = inhibition” value is 24%.

For the compound `CC(=O)N1CCc2c(sc(NC(=O)CCS(=O)(=O)c3ccc(C)cc3)c2C(N)=O)C1`, the “activity change, negative = inhibition” value is -24.3%.

As for `COc1ccc(CNC(=O)Cc2ccc(-c3ccccc3)cc2)cc1OC`, the “activity change, negative = inhibition” value is -7.62%.

As for `CC(=O)Nc1ccc(NC(=O)[C@@H](NC(=O)c2cccc(C)c2)C(C)C)cc1`, the “activity change, negative = inhibition” value is 11.3%.

Regarding `COc1ccccc1N1CCN(C(=O)c2ccc(NC3=NC4CS(=O)(=O)CC4S3)cc2)CC1` (configuration not stated), the “activity change, negative = inhibition” value was 14.2%.

Take `Cn1nc(C(F)(F)F)c2cc(NC(=O)OCC(C)(C)C)sc21`: the Potency was 2.33 µM (active).

Take `CCCOc1ccc(/C=N/NC(=O)C2CC2)c(OCCC)c1`: the Potency was 11.7 µM (active).

`Cc1cc(C)cc(NC(=O)COc2coc(CN3CCN(c4ccccc4)CC3)cc2=O)c1`: the Potency is 13.1 µM (active).

As to `O=C(COC(=O)c1ccc([N+](=O)[O-])cc1Cl)NC(=O)c1ccccc1`, the “activity change, negative = inhibition” value was 7.05%.

Regarding `COc1cccc(CNC(=O)CCC2CCCN(C(=O)c3cc(C)[nH]n3)C2)c1` (configuration not stated), the “activity change, negative = inhibition” value is 0%.

In the case of `CCOC(=O)c1sc(NC(=O)C2CSC3(C)CCC(=O)N23)nc1C` (configuration not stated), the “activity change, negative = inhibition” value was -29.7%.

Turning to `CCc1nc(NCCO)c(C#N)c2c1CCCC2`, the “activity change, negative = inhibition” value is 1.82%.

As to `CCOc1ccc(-n2c(O)c(/C=N/c3ccnn3Cc3ccncc3)c3ccccc3c2=O)cc1`, the “activity change, negative = inhibition” value is -28.1%.

With `Cc1ccc(S(=O)(=O)N(C)C)cc1NC(=O)COC(=O)/C=C/c1cccs1`, the “activity change, negative = inhibition” value was 7.2%.

For the compound `CSc1ccccc1NC(=O)c1cnc2sc(C)cn2c1=O`, the “activity change, negative = inhibition” value was 74.1%.

As to `Cc1ccc(-c2csc(NC(=O)c3cccs3)n2)cc1`, the “activity change, negative = inhibition” value is -29.7%.

For the compound `Cc1ccc2c(c1)N(CC(=O)N1CCCC(C)C1)C(=O)CO2` (configuration not stated), the “activity change, negative = inhibition” value was 13.8%.

`O=c1oc2c(CN3CCCCC3)c(O)ccc2c2c1CCCCC2`: the Potency was 2.94 µM (active).

As to `Cc1ccc(N(CC(=O)NC2CCCCC2)C(=O)CCCC(=O)Nc2ccccn2)c(C)c1`, the “activity change, negative = inhibition” value is -13%.

With `COc1ccc(C(=O)OCC(=O)NCCCc2ccccc2)cc1OC`, the “activity change, negative = inhibition” value is 7.29%.

`Cc1ccc(S(=O)(=O)N2CCN(C(=O)COC(=O)c3c(C)noc3C)CC2)c(C)c1`: the “activity change, negative = inhibition” value is 52.3%.

For `CCOc1cc2[nH]c(=O)n(Cc3ccc(C(=O)NCCCN4CCCC4=O)cc3)c(=O)c2cc1OCC`, the “activity change, negative = inhibition” value was -6.67%.

In the case of `O=C(O)CN1c2cccc3cccc(c23)S1(=O)=O`, the “activity change, negative = inhibition” value was 39.3%.

Consider `Cc1cc(N2C(=O)C3CCCN3C2c2ccc(Cl)c(Cl)c2)no1` (configuration not stated), for which the “activity change, negative = inhibition” value is 2.43%.

In the case of `COc1cc(OC)cc(-c2c(-c3ccc(F)cc3)c3cc(-c4ccc5cc[nH]c5c4)ccc3n2C)c1`, the Potency is 5.22 µM (active).

For the compound `O=C(CCN1C(=O)[C@@H]2Cc3ccccc3CN2C1=O)NCc1ccccc1`, the “activity change, negative = inhibition” value was 8.13%.

Regarding `CCNS(=O)(=O)c1ccc(CCC(=O)N2CCN(c3ccc(OC)cc3)CC2)cc1`, the “activity change, negative = inhibition” value was 1.74%.

For the compound `O=C(CSc1ccc(-c2ccccn2)nn1)Nc1ccccc1`, the “activity change, negative = inhibition” value was -22.1%.

As to `O=C(O)c1ccc(NC(=O)c2cn(-c3ccccc3)nc2-c2ccc(Cl)cc2)cc1`, the “activity change, negative = inhibition” value was -13%.

With `CCCC(=O)N1CCC(CCC(=O)NC2CC2)CC1`, the “activity change, negative = inhibition” value was 40.2%.

Take `O=c1c2ccccc2ccc2ccc(P(=O)(O)O)cc12`: the “activity change, negative = inhibition” value was 25.5%.

Take `Cc1cc(NC(=O)CSc2nc3c(cc2C#N)CCCCC3)no1`: the “activity change, negative = inhibition” value was 42.4%.

For the compound `CCn1c(C(O)c2cc(OC)ccc2OC)nc2ccccc21` (configuration not stated), the “activity change, negative = inhibition” value is 1.05%.

With `Cc1cc(-c2nnc(SCC(=O)Nc3ccc(S(N)(=O)=O)cc3)n2N)n[nH]1`, the “activity change, negative = inhibition” value is -13.5%.

Turning to `Cc1ccc(N(Cc2ccc(C(=O)Nc3ccccc3C(=O)NCc3ccco3)cc2)S(C)(=O)=O)cc1C`, the Potency was 3.7 µM (active).

With `Cn1c(=O)c2c(ncn2CC(COCc2ccccc2Cl)OCc2ccccc2Cl)n(C)c1=O` (configuration not stated), the Potency is 8.28 µM (active).

Take `COc1ccc(CC(=O)OC(C)C(=O)Nc2ccc(S(N)(=O)=O)cc2)cc1` (configuration not stated): the “activity change, negative = inhibition” value is 6%.

With `COc1ccc(OC)c(/C(C)=N\NC(=O)c2cc3cc(Cl)ccc3n2C)c1`, the “activity change, negative = inhibition” value was -1.37%.

Consider `O=C(NCCCN1CCCC1=O)C(=O)NCC1OCCN1S(=O)(=O)c1ccc(Br)cc1` (configuration not stated), for which the “activity change, negative = inhibition” value was -17.4%.

For the compound `O=Cc1c(Nc2ccccc2Cl)nc2ccccn2c1=O`, the “activity change, negative = inhibition” value was 41.8%.

As to `CC(CCc1ccc(O)cc1)NCc1ccc(Cl)cc1Cl` (configuration not stated), the “activity change, negative = inhibition” value is 2.85%.

On to `Cc1ccc(S(=O)(=O)N2CCC3(CC2)OCCO3)c(C)c1`, for which the “activity change, negative = inhibition” value was -0.438%.

For the compound `O=C(CN1CCC(NC(=O)C2CC2)CC1)Nc1ccccc1[N+](=O)[O-]`, the “activity change, negative = inhibition” value is -7.39%.

As for `CCOC(=O)Cc1ncccc1C(=O)Nc1ccc(OC)cc1`, the Potency is 13.1 µM (active).

For `O=C(Nc1ccc(S(=O)(=O)N2CCCCC2)cc1)C1CCN(C(=O)c2ccc(F)cc2)CC1`, the Potency was 9.28 µM (active).

For the compound `CN1CCN(c2ccc(S(=O)(=O)Nc3ccccc3)cc2[N+](=O)[O-])CC1`, the “activity change, negative = inhibition” value is 3.28%.

For the compound `COc1ccc(-c2ccc3nnc(SCC(=O)Nc4ccc(NC(C)=O)cc4)n3n2)cc1`, the “activity change, negative = inhibition” value is 18.1%.

Turning to `CC(NCC(=O)Nc1ccccc1C(=O)NC1CC1)c1ccccc1Cl` (configuration not stated), the Potency was 9.28 µM (active).
